# Calls of active or inactive are those of the source.
# Columns and labels:
# [1] = binders of probe aFSTL3 on microarray, primary screen, stem cell growth factor project, biochemical, small-molecule microarray, fluorescence 635/667 (AID 1064); conditions: higher = more signal;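 also: measures binding of the biotinylated anti-FSTL3 antibody to printed compounds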
# [2] = binders from COS7 lysate, DM2A8 probe, primary screen, torsin A project, cell lysate, small-molecule microarray, fluorescence 635/667 (AID 1065); conditions: higher = more signal, COS7 lysate expressing mutant human TOR1A
# [3] = binders of probe aFGF2 on microarray, primary screen, stem cell growth factor project, biochemical, small-molecule microarray, fluorescence 635/667 (AID 1067); conditions: higher = more signal;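 also: measures binding of biotinylated aFGF2 protein to printed compounds on slides; z-score merges feature fluorescence and signal-to-noise across triplicate slides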
# [4] = binders of probe aFGF10 on microarray, primary screen, stem cell growth factor project, biochemical, small-molecule microarray, fluorescence 635/667 (AID 1071); conditions: higher = more signal;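 also: score merges 667 nm spot intensity and signal to noise from triplicate slides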
# [5] = target: Neurogenic locus notch homolog protein 2 (Homo sapiens) (UniProt Q04721); test: Notch2 binders on small-molecule microarrays, primary screen, biochemical, small-molecule microarray, 635 nm fluorescence, stem cell growth factors (AID 1073); conditions: Notch2 binding, higher = more signal
# Chain of Neurogenic locus notch homolog protein 2 (Homo sapiens) (Q04721 whole entry, looked up, canonical isoform): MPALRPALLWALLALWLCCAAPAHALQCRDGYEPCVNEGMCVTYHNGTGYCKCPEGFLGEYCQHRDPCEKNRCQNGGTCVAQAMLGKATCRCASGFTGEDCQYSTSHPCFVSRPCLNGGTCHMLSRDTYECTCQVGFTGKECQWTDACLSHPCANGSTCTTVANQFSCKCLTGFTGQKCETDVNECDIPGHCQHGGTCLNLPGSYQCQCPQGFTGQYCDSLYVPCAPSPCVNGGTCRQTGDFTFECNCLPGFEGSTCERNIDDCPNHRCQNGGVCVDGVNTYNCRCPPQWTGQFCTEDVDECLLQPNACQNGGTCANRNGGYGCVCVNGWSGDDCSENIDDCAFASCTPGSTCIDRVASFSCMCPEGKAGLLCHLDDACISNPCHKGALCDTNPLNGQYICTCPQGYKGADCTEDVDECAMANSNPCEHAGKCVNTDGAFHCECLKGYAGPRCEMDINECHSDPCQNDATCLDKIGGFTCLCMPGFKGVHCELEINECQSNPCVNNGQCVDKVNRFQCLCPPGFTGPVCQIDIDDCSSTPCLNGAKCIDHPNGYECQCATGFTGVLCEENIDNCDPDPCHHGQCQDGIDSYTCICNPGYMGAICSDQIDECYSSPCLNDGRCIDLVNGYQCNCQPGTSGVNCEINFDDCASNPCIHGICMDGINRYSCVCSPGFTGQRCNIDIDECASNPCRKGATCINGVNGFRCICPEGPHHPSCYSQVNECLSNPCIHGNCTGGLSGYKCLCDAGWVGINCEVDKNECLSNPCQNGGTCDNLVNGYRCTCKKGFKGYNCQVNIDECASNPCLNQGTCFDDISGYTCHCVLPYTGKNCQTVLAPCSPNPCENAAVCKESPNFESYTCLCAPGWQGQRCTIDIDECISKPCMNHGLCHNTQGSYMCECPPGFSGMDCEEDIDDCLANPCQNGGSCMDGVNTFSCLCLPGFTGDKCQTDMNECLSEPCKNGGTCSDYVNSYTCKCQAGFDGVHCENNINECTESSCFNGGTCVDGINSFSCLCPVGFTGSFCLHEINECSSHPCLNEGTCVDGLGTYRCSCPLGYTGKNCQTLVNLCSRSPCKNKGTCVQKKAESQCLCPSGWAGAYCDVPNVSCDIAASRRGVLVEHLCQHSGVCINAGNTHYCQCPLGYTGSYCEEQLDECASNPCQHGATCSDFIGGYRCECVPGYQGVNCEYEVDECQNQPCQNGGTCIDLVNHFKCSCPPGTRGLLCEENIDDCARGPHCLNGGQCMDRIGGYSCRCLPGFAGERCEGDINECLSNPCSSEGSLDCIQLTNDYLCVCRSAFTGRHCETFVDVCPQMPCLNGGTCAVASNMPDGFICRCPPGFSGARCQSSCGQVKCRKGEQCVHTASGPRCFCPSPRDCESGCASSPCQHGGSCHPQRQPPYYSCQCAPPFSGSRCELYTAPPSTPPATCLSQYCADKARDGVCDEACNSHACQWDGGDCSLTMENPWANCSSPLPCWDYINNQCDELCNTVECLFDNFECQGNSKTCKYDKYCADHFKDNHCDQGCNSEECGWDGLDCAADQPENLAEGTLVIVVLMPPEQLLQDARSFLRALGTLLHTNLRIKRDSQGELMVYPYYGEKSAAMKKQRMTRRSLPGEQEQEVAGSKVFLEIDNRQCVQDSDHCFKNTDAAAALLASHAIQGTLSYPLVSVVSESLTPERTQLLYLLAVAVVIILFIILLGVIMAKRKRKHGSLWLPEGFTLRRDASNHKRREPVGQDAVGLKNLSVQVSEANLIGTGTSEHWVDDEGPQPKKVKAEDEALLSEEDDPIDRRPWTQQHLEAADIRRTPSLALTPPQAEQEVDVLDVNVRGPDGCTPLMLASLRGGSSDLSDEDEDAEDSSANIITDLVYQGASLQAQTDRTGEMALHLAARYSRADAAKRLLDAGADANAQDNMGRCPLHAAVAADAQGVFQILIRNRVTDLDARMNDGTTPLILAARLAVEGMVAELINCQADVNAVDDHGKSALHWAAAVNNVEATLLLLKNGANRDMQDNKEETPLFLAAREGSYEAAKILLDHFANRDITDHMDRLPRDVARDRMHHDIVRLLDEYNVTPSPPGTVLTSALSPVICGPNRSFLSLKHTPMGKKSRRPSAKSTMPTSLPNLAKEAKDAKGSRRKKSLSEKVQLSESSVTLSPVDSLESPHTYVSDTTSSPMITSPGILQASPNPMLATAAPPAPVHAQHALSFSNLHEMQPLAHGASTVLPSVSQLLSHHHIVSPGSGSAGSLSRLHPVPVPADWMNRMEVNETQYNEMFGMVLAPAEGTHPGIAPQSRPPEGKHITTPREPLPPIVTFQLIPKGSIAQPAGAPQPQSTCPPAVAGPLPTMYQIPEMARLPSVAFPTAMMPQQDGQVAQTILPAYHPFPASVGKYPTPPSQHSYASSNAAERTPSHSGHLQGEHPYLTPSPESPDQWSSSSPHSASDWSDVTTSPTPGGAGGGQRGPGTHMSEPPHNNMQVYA
# [6] = target: Pro-neuregulin-1, membrane-bound isoform (Homo sapiens) (UniProt Q02297); test: NRG1 binders on small-molecule microarrays, primary screen, psychiatric disease protein project, biochemical, small-molecule microarray, fluorescence 635/667 (AID 1075); conditions: NRG1 binding, 635 nm fluorescence, higher = more signal;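 also: score combines 667 nm spot fluorescence with signal to noise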
# Chain of Pro-neuregulin-1, membrane-bound isoform (Homo sapiens) (Q02297 whole entry, looked up, the tested form may be a part, canonical isoform): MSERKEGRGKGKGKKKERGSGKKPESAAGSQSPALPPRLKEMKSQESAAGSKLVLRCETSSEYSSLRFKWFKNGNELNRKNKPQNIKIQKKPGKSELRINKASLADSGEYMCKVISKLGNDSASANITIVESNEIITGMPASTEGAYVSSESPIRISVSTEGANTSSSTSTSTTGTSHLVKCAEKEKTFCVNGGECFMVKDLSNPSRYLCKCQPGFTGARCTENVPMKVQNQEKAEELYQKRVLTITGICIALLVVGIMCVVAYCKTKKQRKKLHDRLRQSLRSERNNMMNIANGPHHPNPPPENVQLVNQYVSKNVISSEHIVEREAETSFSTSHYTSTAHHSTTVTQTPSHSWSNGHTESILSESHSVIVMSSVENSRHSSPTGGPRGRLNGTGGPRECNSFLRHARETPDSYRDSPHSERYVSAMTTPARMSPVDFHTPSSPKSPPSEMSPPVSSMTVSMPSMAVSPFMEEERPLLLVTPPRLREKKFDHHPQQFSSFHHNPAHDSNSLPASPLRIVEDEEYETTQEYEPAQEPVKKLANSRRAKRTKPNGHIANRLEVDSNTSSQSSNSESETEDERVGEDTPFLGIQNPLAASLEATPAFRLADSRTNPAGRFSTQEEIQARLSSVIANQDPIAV
# [7] = tested on: Neuregulin-1 EGF-like domain; test: binders of neuregulin-1 EGF-like domain, primary screen, biochemical, small-molecule microarray, 635 nm fluorescence (AID 1081); conditions: small-molecule microarray binding, higher = more signal;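 also: binding of the protein to compounds printed on small-molecule microarray slides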
# [8] = FRG1 promoter luciferase signal modulators, primary screen, FRG1 inhibition for FSHD, cell-based, C2C12 myotubes, firefly/Renilla luciferase, luminescence (AID 1084); conditions: higher = more signal, called active from +8 up or from −8 down
# [9] = binders of probe aFST on microarray, primary screen, stem cell growth factor project, biochemical, small-molecule microarray, fluorescence 635/667 (AID 1086); conditions: higher = more signal;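 also: score merges 667 nm fluorescence with signal-to-noise of each printed compound spot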
# [10] = binders of probe aHhip on microarray, primary screen, stem cell growth factor project, biochemical, small-molecule microarray, fluorescence 635/667 (AID 1087); conditions: higher = more signal;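 also: score merges spot fluorescence at 667nm with spot signal to noise ratio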
SMILES,composite z-score [1],composite z-score [2],composite z-score [3],composite z-score [4],composite z-score [5],composite z-score [6],composite z-score [7],z-score [8],composite z-score [9],composite z-score [10]
O=C(NCC(O)CO)[C@@]1(Cc2ccccc2)COC(c2ccc(OCCCO)cc2)=N1 (stereo not given in full),0.213,-0.0995,-0.083,0.138,-0.0908,0.736,0.698,0.518 (inactive),0.112,-0.12
CC1CC/C=C\[C@H]2OC34C=CCN(CCN5CCOCC5)C(=O)[C@H]3N(CCCCCO)C(=O)[C@@H]4C2C(=O)O1 (stereo not given in full),-0.0823,-0.368,-0.21,-1.05,-0.777,-0.85,-0.358,0.209 (inactive),-0.633,-0.216
C=CCN1C(=O)[C@@]2(O[C@@H](CCO)[C@H]([Si](C)(C)c3ccc(OC)cc3)[C@H]2C)c2cc(NC(C)=O)ccc21,-0.412,0.299,-0.0887,1.19,1.07,0.864,1.2,-0.174 (inactive),0.55,0.294
CO[C@H]1O[C@H](CO)[C@@H](OC(=O)Nc2ccc3c(c2)OCO3)[C@H](OC(=O)Nc2ccc3c(c2)OCO3)[C@H]1OC(=O)Nc1ccc2c(c1)OCO2,0.0472,-0.235,0.0575,0.844,1.39,1.83,1.25,6.05 (inactive),0.634,-0.0296
C=C(C(=O)CC[C@@H](OC(C)=O)c1ccc(OCCO)cc1)C(C)C,0.0823,0.366,-0.0676,0.853,0.146,0.845,1.19,2.4 (inactive),-0.193,-0.287
COC(=O)[C@@]1(Cc2ccccc2)[C@H]2c3cc(C(=O)N(C)C)n(Cc4cc(F)c(F)c(F)c4)c3C[C@H]2CN1C(=O)c1ccccc1,0.683,-0.166,0.117,1.23,1.68,2.02,1.16,1.47 (inactive),0.437,0.776
COc1ccc(CCNC(=O)[C@@]2(C)c3ccccc3C(=O)N(Cc3ccccc3)[C@H]2c2ccc(CO)cc2)cc1,-0.277,1.25,0.0626,0.299,1.24,1.67,1.44,-3.66 (inactive),0.851,0.0286
CN1C(=O)C2C(C1=O)C1C=C(c3ccc(CO)cc3)C2C(C2CC2)N1Cc1sc2ccccc2c1Cl (stereo not given),0.0497,1.17,0.0311,1.02,1.68,1.41,0.866,-2.04 (inactive),0.391,0.2
O=C1O[C@H](c2ccccc2)[C@H](c2ccccc2)N2[C@H]1[C@@H](C(=O)N1CCCCCCC1)[C@]1(C(=O)Nc3ccc(C#CC4=CCCCC4)cc31)[C@H]2c1ccc(O)cc1,3.8,2.87,1.05,1.46,1.84,2.87,1.54,0.805 (inactive),3.41,2.58
CCCNC(=O)[C@@]1(C)c2ccccc2C(=O)N(Cc2cc(F)cc(C(F)(F)F)c2)[C@H]1c1ccc(CO)cc1,0.343,1.04,-0.0901,-0.104,-0.639,0.27,0.146,-0.92 (inactive),-0.282,-0.181
O=C1C2C=CC(C(O)C3CC=CCC3)N(n3cnnc3)C2C(=O)N1Cc1ccccc1 (stereo not given),0.61,0.43,-0.158,-1.03,-1.23,0.998,0.518,0.37 (inactive),-0.354,0.12
CC(C)[C@H]1COC(=O)N1C(=O)[C@H]1[C@@H](c2ccccc2)N(c2ccccc2)O[C@@H]1C,-0.385,0.182,-0.204,0.488,1.14,0.182,0.974,-0.803 (inactive),0.301,-0.367
C=CC[C@]1(C(=O)NCCN2CCOCC2)N=C(c2ccc(OCCCO)cc2)O[C@H]1c1ccccc1N=[N+]=[N-],1.13,0.562,0.178,0.32,0.832,1.56,1.14,1.98 (inactive),1.08,0.176
CCCNC(=O)[C@@]1(C)c2ccccc2C(=O)N(C(C)C)[C@H]1c1ccc(CO)cc1,1.01,-0.214,-0.0704,-0.425,-0.963,0.447,1.3,-0.51 (inactive),-0.35,-0.226
COCCOC(=O)N1C(=O)[C@@]2(c3cc(C#CC4(O)CCCCCC4)ccc31)[C@H](c1ccc(O)cc1)N1[C@H](c3ccccc3)[C@H](c3ccccc3)OC(=O)[C@H]1[C@@H]2C(=O)N1CCc2cc(OC)c(OC)cc2C1,0.244,-0.287,-0.116,-0.432,-1.54,0.449,0.0919,0.0543 (inactive),-0.538,-0.268
COC(=O)c1nc2oc1CC[C@@H](CO)NC(=O)N(C)Cc1cn(nn1)C[C@H](Cc1ccccc1)NC2=O,0.0478,-0.871,-0.0982,0.0055,0.242,1.01,1.09,-0.605 (inactive),-0.324,-0.226
CCCC[C@@H]1C[C@H]1[C@@H](NC(=O)c1ccccc1)c1ccccc1,0.343,-0.0895,0.15,0.14,0.18,-0.392,-0.303,-0.0327 (inactive),1.14,2.02

SMILES,composite z-score [1],composite z-score [2],composite z-score [3],composite z-score [4],composite z-score [5],composite z-score [6],composite z-score [7],z-score [8],composite z-score [9],composite z-score [10]
[N-]=[N+]=Nc1ccccc1[C@@H]1OC(c2ccc(OCCCO)cc2)=N[C@]1(CCS(=O)(=O)c1ccccc1)C(=O)O,0.0639,0.459,0.079,0.839,1.57,1.53,0.862,3.39 (inactive),0.912,0.151
C=C(/C(=C/C[C@@H](OC(C)=O)c1ccc(CO)o1)c1cnc2ccccc2c1)C(C)C,-0.524,1.53,-0.0766,1.13,1.53,0.766,1.32,0.439 (inactive),0.284,-0.0618
O=C1O[C@@H](c2ccccc2)[C@@H](c2ccccc2)N2[C@@H](c3ccc(O)cc3)[C@]3(C(=O)Nc4ccc(C#CCCO)cc43)[C@@H](C(=O)N3CCCCCCC3)[C@H]12,2.71,1.72,0.442,0.888,0.347,1.62,1.25,-1.61 (inactive),2.57,1.64
O=C1O[C@H](c2ccccc2)[C@H](c2ccccc2)N2[C@H]1[C@@H](C(=O)Nc1nc3ccccc3s1)[C@]1(C(=O)Nc3ccc(C#CC4=CCCCC4)cc31)[C@H]2c1ccc(OCCO)cc1,-0.576,0.188,-0.0148,0.556,0.6,0.734,1.11,3.08 (inactive),1.21,0.0834
[N-]=[N+]=NCc1ccccc1C[C@]1(C(=O)NCC(O)CO)COC(c2ccc(OCCCO)cc2)=N1 (stereo not given in full),1.11,2.19,-0.033,-0.329,0.7,1,0.691,-1.03 (inactive),1.1,-0.318
CC(C)OC(=O)C1=CCC(c2cccc(Cl)c2)O1 (stereo not given),-0.206,-0.125,-0.0717,-0.348,-1.12,0.754,1.06,-0.716 (inactive),-0.332,-0.409
C=CCC(OC(C)=O)[C@@H]1[C@@H](N(Cc2ccc(-c3cccc(C(F)(F)F)c3)o2)C(=O)c2ccc(C)cc2)c2cc(OCCCO)ccc2N1C(=O)c1ccc2ccccc2n1 (stereo not given in full),0.172,0.0875,-0.036,0.515,0.126,0.147,0.118,-0.352 (inactive),0.361,0.0373
C=CC[C@@]1(C(=O)NCc2ccccc2)N=C(c2ccc(OCCCO)cc2)O[C@@H]1c1ccccc1CN=[N+]=[N-],0.351,-0.651,0.153,0.799,1.54,1.57,1.2,-2.56 (inactive),1.44,-0.0237
CC(C)N1C(=O)c2ccccc2[C@](C)(C(=O)NCCCN(C)C)[C@@H]1c1ccc(CO)cc1,0.261,1.04,-0.154,-0.231,-0.595,0.724,1.07,1.47 (inactive),-0.128,-0.0672
C=CC[C@@]1(C(=O)OC)N=C(c2ccc(OCCCO)cc2)O[C@@H]1c1ccccc1CN=[N+]=[N-],0.0729,0.0269,-0.116,-0.438,0.406,0.482,1.1,-0.484 (inactive),0.166,-0.199
O=C1NC(=O)C2C1C=CC(C(O)c1cccs1)N2Nc1ccccn1 (stereo not given),0.151,-0.133,0.0094,0.692,1.14,0.689,0.877,0.304 (inactive),0.282,-0.188
CC(C)NC(=O)[C@@]1(c2ccc([N+](=O)[O-])cc2)CC(=O)N(C(C)C)[C@@H]1c1ccc(CO)cc1,1.12,-0.0946,-0.134,-0.218,-0.999,-0.524,0.697,-0.31 (inactive),-1.08,-0.256
CC(=O)n1cc(C(O)C2C=CC3C(=O)N(c4ccccc4)C(=O)C3N2Nc2ccc(C#N)cc2)c2ccccc21 (stereo not given),-0.0594,-0.234,0.106,0.794,1.5,1.8,1.29,0.471 (inactive),0.296,0.0373
Cc1ccccc1/C=C/C=O,-0.162,-0.623,-0.135,-0.0909,-1.09,-0.628,-0.631,0.258 (inactive),-0.127,0.0957
C[C@H]1C2[C@H](Cc3ccccc3)NC(=O)[C@]23C(=O)N[C@H](Cc2ccccc2)C(=O)N[C@H](Cc2ccccc2)C(=O)NC/C=C/CCC/C=C/C3[C@@H]2O[C@]12C (stereo not given in full),-0.367,0.881,-0.174,0.309,-0.163,0.365,1.21,4.86 (inactive),0.22,0.154
O=c1cccc(-c2cccc3ccccc23)o1,0.745,-0.378,-0.0316,-0.413,-0.0766,-0.159,0.75,3.63 (inactive),0.0143,0.0053

# Source: PubChem BioAssay
